The structures appear in SMILES notation. About 1,200 (0.35%) of roughly 340,000 compounds were called active. Only a selection was taken, and actives are over-represented in it overall. Values without a mark were called inactive. No stated cut-off is given here; in the data, active means inhibition above about 50% (passing the limit was not always enough); inconclusive means no clear call, values can overlap the other calls; inactive means below about 31%.

This assay can be described thus: HIV Vif self-association inhibitors, primary screen, imaging, HEK293T, single point (AID 602346). To be noted: HEK293T cells, Vif self-association by quenched fluorescence, 24 h, at 7.49 µM, hits give high values.
Broadly, the inhibition is the relative decrease from the control value, in per cent. As to `CC(C)C[C@H]1CNC(=S)N1C[C@H]1CCCN1C[C@H](Cc1ccc(O)cc1)N1C[C@H](Cc2ccc(O)cc2)N(CC2CCCCC2)C1=S`, the inhibition is 5.91%. As for `O=C(NCc1nnnn1-c1ccc(Cl)cc1)c1ccc([N+](=O)[O-])o1`, the inhibition was 6.82%. Then `O=C(NC(c1ccc(-c2ccccc2)cc1)c1cnccn1)C1CCN(CCOc2ccc(Cl)cc2Cl)CC1` (stereo unspecified), with 4.85%; and `O=C(OC12CC3CC(CC(C3)C1)C2)c1ccc(NCc2cc(O)ccc2O)cc1`, with 8.83%; and `NC(=S)NN=Cc1ccc(OC(=O)COc2cc(Cl)c(Cl)cc2Cl)cn1`, with 4.39%. Then `CCOc1ccccc1NC(=O)Cn1nnc(C(=O)NCc2cccs2)c1N`, with 62.1% (active).

Consider `O=C(COC(=O)c1ccc(O)cc1)Nc1nccs1`, for which the inhibition is 2.05%. The result for `Cc1ccc(CNC(=O)c2cccc3c2C(=O)c2ccc(N4CCC(C)CC4)cc2S3(=O)=O)cc1` reads 111% (active); that for `COCOCCn1cc(CN2CCS(=O)(=O)N(Cc3ccc(-c4ccccc4)cc3)C(CC(C)C)C2=O)nn1` (stereo unspecified), 15.8%. Then `COc1ccc(C(=O)N2CCCCC2c2cc(C(=O)Nc3ccccc3)no2)cc1` (stereo unspecified), with 13.8%; and `COC(=O)c1cc(S(=O)(=O)N2CCN(c3cc(C)ccc3C)CC2)c[nH]1`, with 51.4% (active); and `O=C(Nc1cccc(-n2cnnn2)c1)c1cccnc1`, with 1.28%. Consider `CN(C)C(=S)Nc1ccc(Br)cc1Cl`, for which the inhibition is 1.91%.

`CCc1nc2ccc(C(=O)NCc3ccc(OC)cc3)cn2c1N(CC)Cc1cccc(Br)c1`: the inhibition was 4.42%. Then `Cc1cccc(CNC(=O)c2sc(=O)n(Cc3ccccc3C)c2C)c1`, with -3.32%; and `CCCOc1ccc(F)cc1-c1cc(C(=O)NCc2ccc(F)cc2)[nH]n1`, with 14.3%; and `O=C(NCc1cccc(Cl)c1)C1CCC(=O)N(C2CC2)C1` (stereo unspecified), with -0.951%. Then `COc1ccc(-c2ccc(Nc3ccc(S(=O)(=O)N4CCCC4)cc3)nn2)cc1OC`, with -7.98%.

On to `NC1=CC(=O)C(=O)c2cccnc21`, for which the inhibition was -1.29%. `O=C(c1ccco1)N1CCN(CCOc2ccccc2)CC1`: the inhibition is 3.05%. Then `CCCCC(=O)N(C)c1c(CC)nc2c(OCc3ccc(Cl)cc3Cl)cccn12`, with 1.33%. In the case of `CC(C)(C)Oc1ncc(Br)c(OC(C)(C)C)n1`, the inhibition was 61.1% (active). Regarding `CC(C)N=C1CCCC1C(=S)SSC(=S)C1CCCC1=NC(C)C` (stereo unspecified), the inhibition is 0.152%.

Turning to `C[C@@H]1CCCCO[C@H](CN(C)Cc2ccccc2)[C@@H](C)CN([C@H](C)CO)C(=O)c2cc(NS(=O)(=O)c3ccc(Cl)cc3)ccc2O1`, the inhibition is 8.14%.

`Cc1nccn1-c1ccc(NC(=O)[C@H]2O[C@@H](n3cnc4c(N)ncnc43)[C@H](O)[C@@H]2O)cc1`: the inhibition is 14.6%. `CN(C)CCCn1c(N)c(C#N)c2nc(C#N)c(C#N)nc21`: the inhibition is 52.6% (active). The result for `COc1ccc(CN(C)C(=O)Cc2ccsc2)c(OC)c1OC` reads -9.61%; that for `Cc1cc(Cl)ccc1-c1nc(NCCN(C)C)nc2ccsc12`, -1.21%. The result for `COc1ccc(OC)c(NC(=O)C2(C)CCN2C(=O)Cc2ccccc2)c1` (stereo unspecified) reads 2.75%; that for `CCC(CO)Oc1cc(NC(=O)c2cccc(F)c2)c2ncn(C(C)C)c2c1` (stereo unspecified), -4.4%.

With `CC(C)=CCc1c(O)c(CC=C(C)C)c2occ(-c3ccc(O)cc3)c(=O)c2c1O`, the inhibition was 6.99%. For `COc1ccc(OC)c(C(=O)NC2CCCc3c2cnn3-c2cc(C)cc(C)c2)c1` (stereo unspecified), the inhibition was -9.82%. The result for `Cc1cc(C)cc(C(=O)NCCN2CCOCC2)c1` reads -5.07%.

`COc1ccc(-c2cc(-c3ccc(N)cc3)nc(N)c2C#N)cc1OC`: the inhibition is -0.12%. Turning to `O=C(NC(c1ccc(Cl)cc1)c1cnccn1)C1CCN(Cc2ccc(Cl)cc2)CC1` (stereo unspecified), the inhibition is 26.5%. Then `NC(c1ccccc1)c1csc(NC(=O)Nc2cccc(C(F)(F)F)c2)n1` (stereo unspecified), with 4.85%; and `O=C(NCc1cccc(Cl)c1)C1=CC=CN2CCS(=O)(=O)N=C12`, with 52.6% (active). The result for `C[C@@H]1CN([C@H](C)CO)S(=O)(=O)c2ccc(C#C[C@@H](C)O)cc2O[C@@H]1CN(C)Cc1ccc(-c2ccccc2)cc1` reads -0.002%. The result for `CCOP(=O)(OCC)C(Cc1ccccc1)N=C(c1ccccc1)c1ccccc1` (stereo unspecified) reads -3.63%. As to `COc1cncc(-c2cnc3sc(NCCc4ccccn4)nn23)c1`, the inhibition is -4.71%. Then `Cc1ccc(NC(=O)Cn2sc3ccccc3c2=O)cc1`, with 4.93%; and `CC1(C)CC(=O)C=C(NC2CC(C)(C)NC(C)(C)C2)C1`, with 65.2% (active). The result for `Cc1cccnc1C(NC(=O)C1CCN(Cc2ccc(Cl)c(Cl)c2)CC1)c1ccc(Cl)cc1` (stereo unspecified) reads 11.5%; that for `CCc1nc2c(OCc3ccc(C(F)(F)F)cc3)cccn2c1N(C)C(=O)CC(C)C`, -5.03%. Take `COc1ccc(-c2ccc(C(=O)NCCN3CCOCC3)c3occc23)c(C)c1`: the inhibition is -8.68%. The result for `COc1ccc(CN2CCN(Cc3ccc(OC)c(OC)c3OC)CC2)cc1` reads -0.337%. Then `O=C1CCCN2N=C(SCC(=O)Nc3ccc(Br)cc3)SC2=N1`, with 59.2% (active); and `COc1ccc(Cc2nnc(SCC(=O)Nc3ccc(C)c(C)c3)o2)cc1OC`, with 3.15%; and `CC1(Oc2ccccc2-c2ccno2)CCN(Cc2ccc(-c3ccccc3)o2)C1` (stereo unspecified), with 4.47%.

Turning to `O=C(CCCN1C(=O)C(c2ccccc2)Oc2cccnc21)Nc1ccccc1Br` (stereo unspecified), the inhibition is 6.43%. Then `Cc1ccc(Cc2cnc(N)s2)o1`, with -1.08%; and `CCc1nc2c(OCc3ccc(Cl)cc3Cl)cccn2c1N(C)C(=O)C(C)C`, with -10.6%; and `OC[C@@H]1CN(Cc2ccncc2)C[C@H](n2cnc3c(N4CCN(c5ccccc5)CC4)ncnc32)O1`, with -25.2%. Consider `COc1ccc(NC(=O)ON=C2c3ccccc3-c3ccccc32)cc1`, for which the inhibition was -9.14%.

As for `COc1ccc(C2C(C(C)=O)=C(O)C(=O)N2CCc2c[nH]c3ccccc23)cc1` (stereo unspecified), the inhibition was -11.5%. Then `CC(C)Oc1cc(F)ccc1-c1cc(C(=O)Nc2cccc(Cl)c2)[nH]n1`, with -9.5%; and `COc1ccc(CC(NC(C)=O)C(=O)N2CCN(C(=O)Nc3cccc(Cl)c3)CC2)cc1OC` (stereo unspecified), with 50.1% (active); and `C=CCn1nc(C(=O)OCC)cc1-c1sc(NC(=O)c2ccccc2)nc1C`, with -3.36%.

Take `COc1cc(OC)cc(C(=O)N[C@H](C(=O)Nc2nc3ccccc3[nH]2)C(C)C)c1`: the inhibition is 116% (active).

Consider `CC(C)Oc1ccc(CN2CCC2(C)C(=O)NCc2ccc(C(F)(F)F)cc2)cc1` (stereo unspecified), for which the inhibition is -4.01%. The result for `Cc1ccc(C(NC(=O)C2CCN(CCOc3ccc(Cl)cc3Cl)CC2)c2ccccn2)cc1` (stereo unspecified) reads 4.63%; that for `CCOC(=O)c1cc(-c2sc(NC(=O)c3ccccc3)nc2C)n(Cc2ccccc2)n1`, -2.32%.

`CC[C@]1(O)C[C@@H]2CN(CCc3c([nH]c4ccccc34)[C@@](C(=O)OC)(c3cc4c(cc3OC)N(C)[C@H]3[C@@](O)(C(=O)OC)[C@H](OC(C)=O)[C@]5(CC)C=CCN6CC[C@]43[C@@H]65)C2)C1`: the inhibition is 79.8% (active).

In the case of `Cc1ccc(C(=O)NC(=S)NCCN2CCOCC2)cc1`, the inhibition is 50.2% (active). In the case of `O=C(NC1=CC(=O)c2ccccc2C1=O)c1ccccc1`, the inhibition is 120% (active). The result for `COc1ccc(-c2nc3cc(C)ccn3c2NC2CCCCC2)cc1SC1CCCCC1` reads -0.392%. The result for `FC(F)(F)c1nnc2ccc(N3CCN(c4ccccc4)CC3)nn12` reads 19.6%; that for `COc1ccc(CC(N)c2csc(NC(=O)NC(c3ccccc3)c3ccccc3)n2)cc1` (stereo unspecified), 2.09%. The result for `COc1ccc(OC)c(NC(=O)COC(=O)Cc2ccsc2)c1` reads 9.67%; that for `CC(=O)Nc1cccc(-c2ccnc3c2CC(C)(C(=O)NCc2ccccc2)O3)c1` (stereo unspecified), -11.2%; that for `Cc1ccc(CNC(=O)c2ccc3c(c2)S(=O)(=O)c2ccccc2C3=O)cc1`, 5.37%.

Consider `CC(C)=CCc1ccc(O)c(=O)cc1C(C)C`, for which the inhibition is 114% (active). Then `O=c1[nH]c2ccccc2n1C1CCN(CCOc2ccccc2)CC1`, with -4.07%; and `CCOc1ccc(CCN2C(=S)N([C@@H](CC(C)C)CN3CCC[C@@H]3CN3C(=S)NC[C@@H]3Cc3ccc(O)cc3)C[C@@H]2CC(C)C)cc1`, with 12.9%.

`Cc1ccc(Cn2c(C)c(C(=O)NCc3ccccc3C(F)(F)F)sc2=O)cc1`: the inhibition was 4.56%. Take `Cc1ccc2[nH]c(=O)c(-c3nc4c(C)cccn4c3NCc3ccco3)cc2c1`: the inhibition is -12.9%.

`COc1ccc(NC(=O)c2cn(-c3ccccc3)nc2SC)cc1`: the inhibition is -9.63%. Then `CCOC1=C2[C@H]([C@H]3C(=O)N(c4ccccc4)C(=O)[C@H]3C1)[C@@H](c1ccccc1)N(S(=O)(=O)c1ccc(C)cc1)[C@H]2c1ccccc1`, with 6.5%; and `COc1ccc(C(c2nnnn2C2CCCC2)N2CCN(C/C=C/c3ccccc3)CC2)cc1` (stereo unspecified), with 16.8%; and `COC(=O)c1ccc(NCc2cc(O)ccc2O)cc1`, with 101% (active). The result for `Cc1ccccc1OS(=O)(=O)c1cccc([N+](=O)[O-])c1` reads -0.237%; that for `Cc1ccc(C(=O)N/C(=C\c2ccc(F)cc2)C(=O)NCCN2CCOCC2)cc1`, 4.18%.

Consider `Cc1cc2cc3n(c2nn1)N=C(Cl)CC3`, for which the inhibition is 29.1%. The result for `NS(=O)(=O)c1ccc(-c2ccc(/C=C3\SC(=O)NC3=O)o2)cc1` reads 55.8% (active). Then `N#Cc1cc([N+](=O)[O-])ccc1Oc1cccc(/C=N/NC(=O)c2ccc(Cl)cc2)c1`, with -18.6%; and `CCN(CC)CCN(C(=O)c1ccc2c(c1)CCCC2)c1nc2c(OC)cccc2s1`, with -7.26%.

The values above are taken from PubChem BioAssay AID602346 (Broad Institute, 2012).
